About 83,000 compounds went through this panel and 20% of them were active in at least one assay; those are over-represented in the sample as a whole.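 For each line, cells grew in 96-well plates with the test compound present at a single concentration for 48 hours.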 Values without a mark were called inactive. Activity calls are given as the source filed them. The calls were made as follows: active = growth percent below 10; inactive = the rest.
Legend:
Test in all cases: NCI-60 one-dose screen, 48 h (100 = growth as untreated, 0 = no growth, -100 = all killed)
Settings in all cases: 10 µM unless noted
[1] = test system: HCT-15 colon
[2] = test system: HT29 colon
[3] = test system: SNB-75 CNS
[4] = test system: SNB-19 CNS
[5] = test system: U251 CNS
[6] = test system: PC-3 prostate
[7] = test system: SK-MEL-5 melanoma
[8] = test system: UACC-62 melanoma
[9] = test system: LOX IMVI melanoma
[10] = test system: SK-MEL-28 melanoma
[11] = test system: SK-MEL-2 melanoma
[12] = test system: EKVX NSCLC
[13] = test system: SN12C renal
[14] = test system: UO-31 renal
[15] = test system: TK-10 renal
[16] = test system: ACHN renal
[17] = test system: A498 renal
[18] = test system: CCRF-CEM leukemia
[19] = test system: MOLT-4 leukemia

| SMILES | growth [1] | growth [2] | growth [3] [%] | growth [4] [%] | growth [5] | growth [6] | growth [7] | growth [8] | growth [9] | growth [10] | growth [11] | growth [12] [%] | growth [13] | growth [14] | growth [15] | growth [16] | growth [17] | growth [18] | growth [19] |
| --- | --- | --- | --- | --- | --- | --- | --- | --- | --- | --- | --- | --- | --- | --- | --- | --- | --- | --- | --- |
| CN(C)c1ccc(/C=N/N=C(N)N)cc1 | 49% | 26.4% | 66.5 | 74.2 | 60.2% | 83.8% | 47.3% | 72.7% | 70.5% | 81.7% | 78.6% | 89.3 | 82.3% | 72.5% | 106% | 98.5% | 17.7% | 104% | 83.2% |
| COc1ccc(-c2c(NC(=O)Nc3ccc(Cl)c(C(F)(F)F)c3)cnn2-c2ccc(S(N)(=O)=O)cc2)cc1 | 68.3% | 24.8% | 65.7 | 21.5 | 15.6% | 9.52% (active) | 27% | 41.2% | 37.6% | 42.2% | -4.24% (active) | 61.6 | 51.4% | 50.9% | 30.9% | 57.5% | 26.8% | 8.88% (active) | 1.8% (active) |
| CCOc1ccccc1C(=O)N1CCN(c2cc(Cl)cc(Cl)c2)CC1 | 11.2% | -27.4% (active) | 34.3 | 24 | 12.5% | 10.6% | -44.1% (active) | 19.5% | 17.7% | 54.7% | 18.5% | 34.1 | 25.7% | 24.9% | 55.5% | 21.9% | 6.38% (active) | 7.43% (active) | 7.37% (active) |
| CN1CCN(CC(O)COc2c(Br)c(Br)c(Br)c3c2OC(C)(C)C3)CC1 (configuration not stated) | 28.7% | -12.8% (active) | 90.7 | 92.7 | 56.4% | 53% | -86% (active) | -59.5% (active) | 4.05% (active) | -89.2% (active) | 38.5% | 87.7 | 92.5% | -14.8% (active) | 74.1% | 77.9% | 58.1% | 15.6% | 18.3% |
| C=C1C(=O)O[C@H]2[C@H]1CC/C(COC(=O)c1ccccc1)=C\CC[C@@]1(C)O[C@@H]21 | -66.1% (active) | -62.7% (active) | 68.8 | 33.1 | 26.8% | 35% | 12% | -66.9% (active) | -88.6% (active) | -33.9% (active) | 15% | 11.5 | -22.4% (active) | -95.7% (active) | -0.228% (active) | -83.7% (active) | 99.4% | -26% (active) | -22.2% (active) |
| COc1ccc(-c2c(C#N)cnc(N)c2-c2nc3cc(C)c(C)cc3[nH]2)cc1 | 60.3% | 37.3% | 84.2 | 67.6 | 1.05% (active) | 57.8% | 32.2% | 56.1% | 59.6% | 77% | 41.4% | 63 | 80.7% | 83.9% | 48.6% | 53.2% | 82.9% | 90.5% | 104% |
| COC(OC)C1(c2ccccc2)NC(=O)NC1=O (configuration not stated) | 110% | 106% | 94 | 106 | 107% | 103% | 115% | 106% | 109% | 106% | 104% | 112 | 101% | 101% | 101% | 108% | 108% | 112% | 89.1% |
| COc1ccc(/C=C/C(=O)/C=C(/C=C/c2ccc(OC)c(OC)c2OC)OB(F)F)c(OC)c1OC | 9.58% (active) | 13.9% | 94.5 | 57.1 | 4.99% (active) | 29.1% | 36.8% | 35.4% | -5.79% (active) | 41% | 76% | 65.8 | 20.6% | 16.8% | 35.6% | -16.4% (active) | 95.1% | -2.62% (active) | 3.43% (active) |
